# Experimental data as given in PubChem BioAssay (Tox21).
# Several values for one entry are separate records, joined by “and”; a condition that tells them apart may be missing. Equal entries are not always repeated. Records with an inconclusive call do not appear. A call without a number means that no potency is given here. Some structures have more than one record in an assay (separate samples or runs), and their calls can disagree. Activity calls are given as the source filed them. The call rests on the fitted dose curve; in most records, active means well fitted curve in the direction sought with a large enough effect in the repeat runs; inconclusive means weak or mixed curves; inactive means no such curve, though single readings can be large; an effect the other way counts as inactive or inconclusive.
# Tested on: not listed separately
# Test: qHTS assay to identify small molecule antagonists of the estrogen related receptor (ERR) signaling pathway from Tox21 library - cell viability counter screen (AID 1224834); further: nearly all actives have a fitted effect of over 30% in size; further: potency means the concentration at half of the fitted maximal effect
# Settings: ERR reporter cells viability, CellTiter-Fluor, 17.5 h; series mostly up to 92.4 µM; viability change, negative = cytotoxic: at the top concentration
# Procedure, shortened: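 ERR cells, 2,000/well; 6 h settle at 37 C/5% CO2; pin-tool compound transfer in DMSO; 17.5 h at 37 C; CellTiter-Fluor, 30 min; fluorescence intensity.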
Compound,Potency,"viability change, negative = cytotoxic"
CCCN(CCC)c1c([N+](=O)[O-])cc(C(F)(F)F)cc1[N+](=O)[O-],inactive,–
COC(=O)NC(=S)Nc1ccccc1NC(=S)NC(=O)OC,inactive,–
CN(C)[C@@H]1C(=O)C(C(N)=O)=C(O)[C@@]2(O)C(=O)C3=C(O)c4c(O)cccc4[C@@](C)(O)[C@H]3C[C@@H]12,inactive,–
CCN(CC)CCO,inactive,–
CC1OC(C)OC(C)O1 (stereo not given),inactive,–
COc1ccc2c3c1O[C@H]1[C@@H](O)C=C[C@H]4[C@@H](C2)N(C)CC[C@@]341,42.6 µM (active) and inactive,–
CC(Oc1ccc(Cl)cc1Cl)C(=O)O (stereo not given),inactive,–
Nc1c(Cl)c(Cl)nc(C(=O)O)c1Cl,inactive,–
O=C(O)c1ccccn1,inactive,–
CCCCN(CC)C(=O)SCCC,inactive,–
CCNc1nc(NC(C)(C)C)nc(SC)n1,–,0.972% (inactive)
Cc1ccc(N)cc1N,inactive,–
NCCc1ccc(O)cc1,inactive,–
CCCCN(CCCC)SN(C)C(=O)Oc1cccc2c1OC(C)(C)C2,inactive,–
CCN(CC)c1ccccc1,inactive,–
O=c1ccc(=O)[nH][nH]1,inactive,–
CCOC(=O)c1ccccc1C(=O)OCC,inactive,–
COC(=O)c1ccccc1C(=O)OC,–,10.6% (inactive)

Compound,Potency,"viability change, negative = cytotoxic"
CN1C(=O)CN=C(c2ccccc2)c2cc(Cl)ccc21,–,-0.158% [at 42.5 µM] (inactive)
COC(=O)c1ccccc1N,inactive,–
[N-]=[N+]=[N-],inactive,–
C=CCO,inactive,–
O=S(=O)(c1ccc(Cl)cc1)c1cc(Cl)c(Cl)cc1Cl,inactive,–
CCC[N+](=O)[O-],26.8 µM (active) and inactive,–
CCCC1COC(Cn2cncn2)(c2ccc(Cl)cc2Cl)O1 (stereo not given),49.4 µM (active) and 54.5 µM (active),–
CCCCCOC(=O)c1ccccc1C(=O)OCCCCC,inactive,–
C=C(C)CCl,–,-1.99% (inactive)
C1CN2CCN1CC2,inactive,–
CCOP(=S)(OCC)Oc1cnc2ccccc2n1,inactive,–
Cc1ccc([N+](=O)[O-])cc1C,inactive,–
CC(C)=C[C@@H]1[C@@H](C(=O)OCc2coc(Cc3ccccc3)c2)C1(C)C,inactive,–
C[C@]12CC[C@H]3[C@@H](CC[C@@]45O[C@@H]4C(O)=C(C#N)C[C@]35C)[C@@H]1CC[C@@H]2O,inactive,–
c1ccc(OP(Oc2ccccc2)Oc2ccccc2)cc1,inactive,–
O=C1CCCN1,inactive,–
c1ccc2c(c1)oc1ccccc12,inactive,–
Cc1cccc([N+](=O)[O-])c1,inactive,–

# Biological target: Luciferin 4-monooxygenase (Photinus pyralis) (UniProt P08659)
# Test: qHTS assay to identify small molecule inhibitors of firefly luciferase (AID 1224835); further: nearly all actives have a fitted effect of over 25% in size; further: potency means the concentration at half of the fitted maximal effect
# Settings: purified P. pyralis luciferase, luminescence inhibition; series mostly up to 115 µM; activity change, negative = inhibition: at the top concentration
# Procedure, shortened: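 Quantitative HTS format; KM concentrations of both substrates. Purified P. pyralis FLuc activity quantified from luminescence images.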
# Chain of Luciferin 4-monooxygenase (Photinus pyralis) (P08659 whole entry, looked up): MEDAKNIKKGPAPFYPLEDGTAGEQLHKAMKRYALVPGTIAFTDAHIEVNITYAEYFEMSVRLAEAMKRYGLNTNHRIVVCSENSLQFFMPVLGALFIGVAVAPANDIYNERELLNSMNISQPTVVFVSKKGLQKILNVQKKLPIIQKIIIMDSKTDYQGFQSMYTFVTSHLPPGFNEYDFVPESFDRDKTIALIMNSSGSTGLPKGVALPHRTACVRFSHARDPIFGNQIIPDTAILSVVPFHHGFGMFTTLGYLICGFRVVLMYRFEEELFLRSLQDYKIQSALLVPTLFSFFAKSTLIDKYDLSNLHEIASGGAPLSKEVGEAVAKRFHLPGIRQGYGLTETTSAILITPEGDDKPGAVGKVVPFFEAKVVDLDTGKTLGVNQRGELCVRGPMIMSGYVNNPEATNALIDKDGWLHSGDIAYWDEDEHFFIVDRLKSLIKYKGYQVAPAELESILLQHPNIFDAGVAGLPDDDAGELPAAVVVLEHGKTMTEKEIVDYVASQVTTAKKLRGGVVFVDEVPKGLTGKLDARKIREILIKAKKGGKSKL
Compound,Potency,"activity change, negative = inhibition"
CCCN(CCC)c1c([N+](=O)[O-])cc(C(F)(F)F)cc1[N+](=O)[O-],inactive,–
COC(=O)NC(=S)Nc1ccccc1NC(=S)NC(=O)OC,inactive,–
CCC(C)(CC)c1cc(NC(=O)c2c(OC)cccc2OC)on1,inactive,–
CCN(CC)CCO,inactive,–
CC1OC(C)OC(C)O1 (stereo not given),inactive,–
COc1ccc2c3c1O[C@H]1[C@@H](O)C=C[C@H]4[C@@H](C2)N(C)CC[C@@]341,inactive,–
CC(Oc1ccc(Cl)cc1Cl)C(=O)O (stereo not given),inactive,–
Nc1c(Cl)c(Cl)nc(C(=O)O)c1Cl,inactive,–
O=C(O)c1ccccn1,inactive,–
CCCCN(CC)C(=O)SCCC,inactive,–
CCNc1nc(NC(C)(C)C)nc(SC)n1,inactive,–
NCCc1ccc(O)cc1,inactive,–
CCCCN(CCCC)SN(C)C(=O)Oc1cccc2c1OC(C)(C)C2,inactive,–
CCN(CC)c1ccccc1,inactive,–
O=c1ccc(=O)[nH][nH]1,inactive,–
CCOC(=O)c1ccccc1C(=O)OCC,inactive,–
COC(=O)c1ccccc1C(=O)OC,inactive,–

Compound,Potency,"activity change, negative = inhibition"
COC(=O)c1ccccc1N,inactive,–
[N-]=[N+]=[N-],inactive,–
C=CCO,inactive,–
O=S(=O)(c1ccc(Cl)cc1)c1cc(Cl)c(Cl)cc1Cl,inactive,–
CCC[N+](=O)[O-],34.9 µM (active) and inactive,–
CCCC1COC(Cn2cncn2)(c2ccc(Cl)cc2Cl)O1 (stereo not given),inactive,–
CCCCCOC(=O)c1ccccc1C(=O)OCCCCC,inactive,–
C=C(C)CCl,inactive,–
C1CN2CCN1CC2,inactive,–
CCOP(=S)(OCC)Oc1cnc2ccccc2n1,–,-13.5% (inactive)
Cc1ccc([N+](=O)[O-])cc1C,inactive,–
CC(C)=C[C@@H]1[C@@H](C(=O)OCc2coc(Cc3ccccc3)c2)C1(C)C,inactive,–
C[C@]12CC[C@H]3[C@@H](CC[C@@]45O[C@@H]4C(O)=C(C#N)C[C@]35C)[C@@H]1CC[C@@H]2O,inactive,–
c1ccc(OP(Oc2ccccc2)Oc2ccccc2)cc1,inactive,–
O=C1CCCN1,inactive,–
Cc1cccc([N+](=O)[O-])c1,inactive,–

# Tested on: not listed separately
# Test: qHTS assay to identify small molecule agonists of the constitutive androstane receptor (CAR) signaling pathway - cell viability counter screen (AID 1224836); further: nearly all actives have a fitted effect of over 45% in size
# Settings: HepG2-CYP2B6-hCAR viability, CellTiter-Fluor, 23 h, PK11195 added to every well; series mostly up to 92.4 µM; viability change, negative = cytotoxic: at the top concentration
# Procedure, shortened: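 Cells were seeded and incubated 4 hrs. Compounds were added across 15 concentrations together with PK11195 at 0.75 uM final. Plates were incubated 23 hrs at 37 C. CellTiter-Fluor was added and fluorescence measured.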
Compound,Potency,"viability change, negative = cytotoxic"
CCCN(CCC)c1c([N+](=O)[O-])cc(C(F)(F)F)cc1[N+](=O)[O-],inactive,–
COC(=O)NC(=S)Nc1ccccc1NC(=S)NC(=O)OC,inactive,–
CCC(C)(CC)c1cc(NC(=O)c2c(OC)cccc2OC)on1,inactive,–
CN(C)[C@@H]1C(=O)C(C(N)=O)=C(O)[C@@]2(O)C(=O)C3=C(O)c4c(O)cccc4[C@@](C)(O)[C@H]3C[C@@H]12,inactive,–
CCN(CC)CCO,inactive,–
CC1OC(C)OC(C)O1 (stereo not given),inactive,–
COc1ccc2c3c1O[C@H]1[C@@H](O)C=C[C@H]4[C@@H](C2)N(C)CC[C@@]341,–,-6.35% (inactive)
CC(Oc1ccc(Cl)cc1Cl)C(=O)O (stereo not given),inactive,–
Nc1c(Cl)c(Cl)nc(C(=O)O)c1Cl,inactive,–
O=C(O)c1ccccn1,inactive,–
CCCCN(CC)C(=O)SCCC,inactive,–
CCNc1nc(NC(C)(C)C)nc(SC)n1,inactive,–
Cc1ccc(N)cc1N,inactive,–
NCCc1ccc(O)cc1,inactive,–
CCCCN(CCCC)SN(C)C(=O)Oc1cccc2c1OC(C)(C)C2,inactive,–
CCN(CC)c1ccccc1,inactive,–
O=c1ccc(=O)[nH][nH]1,inactive,–
CCOC(=O)c1ccccc1C(=O)OCC,inactive,–

Compound,Potency,"viability change, negative = cytotoxic"
COC(=O)c1ccccc1C(=O)OC,inactive,–
CN1C(=O)CN=C(c2ccccc2)c2cc(Cl)ccc21,inactive,–
COC(=O)c1ccccc1N,inactive,–
[N-]=[N+]=[N-],inactive,–
C=CCO,inactive,–
O=S(=O)(c1ccc(Cl)cc1)c1cc(Cl)c(Cl)cc1Cl,inactive,–
CCCC1COC(Cn2cncn2)(c2ccc(Cl)cc2Cl)O1 (stereo not given),–,-21.3% (inactive)
CCCCCOC(=O)c1ccccc1C(=O)OCCCCC,inactive,–
C=C(C)CCl,inactive,–
C1CN2CCN1CC2,inactive,–
CCOP(=S)(OCC)Oc1cnc2ccccc2n1,inactive,–
Cc1ccc([N+](=O)[O-])cc1C,inactive,–
CC(C)=C[C@@H]1[C@@H](C(=O)OCc2coc(Cc3ccccc3)c2)C1(C)C,inactive,–
C[C@]12CC[C@H]3[C@@H](CC[C@@]45O[C@@H]4C(O)=C(C#N)C[C@]35C)[C@@H]1CC[C@@H]2O,inactive,–
c1ccc(OP(Oc2ccccc2)Oc2ccccc2)cc1,inactive,–
O=C1CCCN1,inactive,–
c1ccc2c(c1)oc1ccccc12,inactive,–
Cc1cccc([N+](=O)[O-])c1,inactive,–
